# Laboratory results taken from PubChem BioAssay AID1745850 (National Center for Advancing Translational Sciences (NCATS), 2022).
# About 260 (12%) of roughly 2,100 compounds were called active. Not shown: some 58% with an inconclusive outcome. Calls come from the whole dose curve; as a rule, active = well fitted cell-killing curve with a large enough effect; inconclusive = small, poorly fitted or top-dose-only effect, or effect the other way; inactive = flat fitted curve, though single readings scatter. Some of the results follow.
# Test: Viability Counterscreen for Confirmatory qHTS for Inhibitors of ATXN expression; note: nearly all actives have a fitted effect of over 50% in size
# Conditions: HEK-293 ATXN2-luc cells viability, CellTiter-Fluor, 24 h; activity change, negative = cytotoxicity: at the top concentration
# Method in brief: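 Luminescence read-out (SteadyGlo, 5 min) followed a 30 min Gly-Phe-AFC (25 uM final) viability fluorescence read. ATXN2-luciferase reporter cells were exposed 24 h to a dilution series. Medium-only wells served as the 100% inhibition reference.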
# Potency is the fitted concentration of half-maximal effect.
Compound,Potency,"activity change, negative = cytotoxicity"
O=C(/C=C\c1ccco1)Nc1nc(-c2ccc3ccccc3c2)cs1,,-19.3% (inactive)
Cc1ccc(OCC(=O)c2cc(C)n(Cc3cccs3)c2C)c([N+](=O)[O-])n1,,-23.1% [at 57.5 µM] (inactive)
CCOc1ccccc1NC(=O)CCCc1nc2ccccc2c(=O)[nH]1,,-11% (inactive)
COc1cc(/C=C(/C#N)C(=O)NCCc2c[nH]c3ccccc23)ccc1OCc1ccccc1F,25.1 µM (active),
NNC(=O)c1sc2cc(C(F)(F)F)cnc2c1-c1cccs1,,-22.9% [at 57.5 µM] (inactive)
Cc1cccc(N2CCN(S(=O)(=O)c3ccc4c(c3)C(C)(C)C(=O)N4C)CC2)c1C,,-12% [at 57.5 µM] (inactive)
Cc1cccc(OCCn2cc(/C=N/NC(=O)c3ccncc3)c3ccccc32)c1,,-6.67% (inactive)
Cn1cc(SCC(=O)Nc2nc3ccccc3s2)c2ccccc21,,-4.73% (inactive)
O=C(CNC(=O)c1ccccc1O)N/N=C/c1cc(Br)ccc1OC(=O)/C=C/c1ccco1,,-4.41% (inactive)
COCc1cc(CN2CCCC2)c(O)c2ncccc12,,-19.9% (inactive)
CC(NC(=O)Nc1cccc([N+](=O)[O-])c1)c1ccc2c(c1)OCO2 (stereo not drawn),,-13.6% (inactive)
COCCCNCCCOc1ccc(Cl)cc1C(C)(C)C,35.5 µM (active),
CCOC(=O)c1c(C)nn(-c2ccc(NC(=O)/C=C/C(=O)O)cc2)c1C,,-10.3% [at 57.5 µM] (inactive)
COc1cc(C#Cc2c(-c3cncn3C)n(C)c3ccc(-c4ccc(CN5CCOCC5)cc4)cc23)cc(OC)c1,,5.73% (inactive)
CC(C)c1cccc(C(C)C)c1Nc1cn[nH]c1,,-9.61% (inactive)
Cc1cc(C)cc(NC(=O)/C(C#N)=C/c2cn(CC(=O)NCc3ccco3)c3ccccc23)c1,,-17.7% (inactive)
COc1ccc(N(CC(=O)N2CCN(c3ccc(Cl)cc3)CC2)S(=O)(=O)c2c(C)n[nH]c2C)cc1,,-23.7% (inactive)
OC(c1cc(-c2cccc(Cl)c2)nc2ccccc12)C1CCCCN1 (stereo not drawn),28.2 µM (active),
CCOc1ccccc1C(=O)Nc1ccc2nc(N3CCN(c4ncccn4)CC3)cc(C)c2c1,11.2 µM (active),
O=C(CN1C(=O)c2ccccc2S1(=O)=O)c1ccc(O)c(O)c1,,-1.02% (inactive)
CNc1nc2c(N)ncnc2n1[C@H]1O[C@@H](CO)[C@H](O)[C@@H]1O,,-9.92% (inactive)
Cc1cccc(OCCCC(=O)Nc2nc3ccccc3[nH]2)c1,,-19.4% (inactive)
COc1cc(C#Cc2c(-c3cncn3C)n(C)c3ccc(-c4cnc(OC)nc4)cc23)cc(OC)c1,,-4.58% (inactive)
CCOC(=O)N1CCN(S(=O)(=O)c2ccc(C(=O)NNc3nc4c(C)cc(C)cc4s3)cc2)CC1,,-28.2% (inactive)
COc1ccc2c(c1)[nH]c1c(=O)n(/N=C/C3C(C)C=C(C)CC3C)c(=O)[nH]c12 (stereo not drawn),20 µM (active),
Cc1ccc(Cl)cc1-c1ccc(C=Nc2ccc(N3CCOCC3)cc2)o1,,-29.7% [at 57.5 µM] (inactive)

Compound,Potency,"activity change, negative = cytotoxicity"
CCc1nc2ccc(C(=O)N(C)Cc3ccccc3)cn2c1N(C)Cc1ccc(OC)cc1,,-14.2% [at 57.5 µM] (inactive)
O=C1Nc2c(Br)cc(Br)c3cccc1c23,,-20.9% [at 57.5 µM] (inactive)
CC(C(=O)c1ccc(-c2ccccc2)cc1)[n+]1cccc(NC(=O)c2ccccc2)c1 (stereo not drawn),,-5.41% (inactive)
COc1ccc(C(=O)Nn2c(SCC(=O)c3ccccc3)nc3ccccc3c2=O)cc1,,-26% [at 57.5 µM] (inactive)
Cc1ccc(NC(=O)CNc2cccc(Br)c2)cc1S(=O)(=O)N1CCOCC1,,-29.9% (inactive)
CCN(CC)c1ccc(/C=N/NC(=O)CNC(=O)C2COc3ccccc3O2)c(O)c1 (stereo not drawn),,-22.3% (inactive)
O=C(NC1=CC(=O)c2ccccc2C1=O)c1ccccc1,14.1 µM (active),
CCC(C)n1cnc2c(c1=O)c1nc3ccccc3nc1n2-c1ccc2c(c1)OCCO2 (stereo not drawn),,-27.3% [at 57.5 µM] (inactive)
CO[C@@]12[C@@H]3N[C@@H]3CN1C1=C(C(=O)C(N)=C(C)C1=O)[C@@H]2COC(N)=O,,9.55% (inactive)
O=C(NC(=S)NCc1nc2ccccc2[nH]1)c1ccc(F)cc1,,-4.93% (inactive)
CCCCCn1c(=O)c2ccccc2n2c(CCl)nnc12,25.1 µM (active),
Cc1ccccc1C(=O)/C(C#N)=N/Nc1c(C)n(C)n(-c2ccccc2)c1=O,10 µM (active),
CCc1nc2ccccc2c(C(=O)OCC(=O)Nc2cccc(S(=O)(=O)NC3=NCCCCC3)c2)c1C,25.1 µM (active),
COc1ccc(CC(N)c2csc(Nc3ccc(C(=O)c4ccccc4)cc3)n2)cc1 (stereo not drawn),,-23% (inactive)
CCCC(=O)Nc1ccc2nc(SCC(=O)N3CCCC3)sc2c1,,-17% [at 57.5 µM] (inactive)
Clc1ccc(SCc2cc(N3CCOCC3)nc(-c3ccccn3)n2)cc1,10 µM (active),
N#Cc1ccccc1NC(=O)C1SC(=Nc2ccccc2)C(C(=O)Nc2ccc(Cl)cc2)=C1N (stereo not drawn),,3.17% (inactive)
O=C(/C=C/NNC(=O)c1ccccc1)c1ccc([N+](=O)[O-])cc1,12.6 µM (active),
CC1CCN(C(=O)c2cc3nc(-c4ccccc4)cc(-c4ccccc4)n3n2)CC1,,-2.33% (inactive)
CC(=O)Nc1ccc(Nc2c3ccccc3nc3ccccc23)cc1,17.8 µM (active),
Cc1cc(C(=O)N/N=C/c2cc(Br)ccc2OC(=O)c2ccccc2)n[nH]1,,-18.4% (inactive)
CCc1nc2c(OCc3ccc(Cl)cc3Cl)cccn2c1N(C=O)Cc1ccc(OC)cc1,,-19.5% (inactive)
O=C(Cc1coc2cc3c(cc12)CCC3)OCC(=O)N1CCCC1=O,,-16.8% [at 57.5 µM] (inactive)
CCCCn1c(SCC(=O)Nc2cc(NC(=O)c3ccco3)ccc2C)nc2ccccc2c1=O,,-29.7% [at 57.5 µM] (inactive)
Cc1ccc(CN(C)C(=O)CN2C(=O)NC(c3ccccc3)(c3ccccc3)C2=O)c(C)c1,,-19.4% (inactive)
CN(c1ccc(OCC(=O)N2CCN(c3ccc(F)cc3)CC2)cc1)S(=O)(=O)c1cccs1,,-11.9% (inactive)

Compound,Potency,"activity change, negative = cytotoxicity"
O=C(CSc1ccc2ccccc2c1)Nc1nc2ccccc2[nH]1,,3.26% (inactive)
CC1(C)Cc2c(c(N3CCOCC3)nc3sc4c(NN)ncnc4c23)CS1,25.1 µM (active),
Nc1ccc(Oc2ccccc2-c2ccccc2)cc1,,12.7% (inactive)
COc1cc(/C=C2\COC/C(=C\c3cc(OC)c(OC)c(OC)c3)C2=O)cc(OC)c1OC,1.78 µM (active),
CC(=O)Nc1ccc(NC2=Nc3ccccc3N3C2=Nc2c(c(C)nn2-c2ccccc2)C3c2ccccc2)cc1 (stereo not drawn),,21.2% (inactive)
O=C(Nc1cccc(Cl)c1)c1ccc2c(c1)SC1=NS(=O)(=O)CCN12,,-19.6% (inactive)
CCn1c2ccccc2c2cc(/C=C(/C#N)C(N)=S)ccc21,,-21.4% (inactive)
NC(N)=N/N=C/c1ccc(Cl)c(Cl)c1,28.2 µM (active),
NC(=O)c1c(NC(=O)c2ccc(S(=O)(=O)N3CCOCC3)cc2)sc2c1CCCCC2,,-15.9% (inactive)
COc1cc([N+](=O)[O-])cc(/C=N/NC(=O)c2ccc(NC(=O)c3ccc(C)cc3)cc2)c1O,1.78 µM (active),
CN(C)CCNC(=O)c1ccc(Cl)c2cc3ccccc3nc12,10 µM (active),
O=C(Nc1nc(-c2ccc(S(=O)(=O)N3CCOCC3)cc2)cs1)c1ccccc1,,-26.6% (inactive)
Fc1ccc2[nH]c3c(NCc4ccccc4)ncnc3c2c1,,-21.4% (inactive)
Cc1onc(-c2ccccc2)c1C(=O)N/N=C/c1c[nH]c2ccccc12,,-15.8% [at 57.5 µM] (inactive)
CCCCNCCCOc1cccc(Cl)c1Cl,,-20.9% [at 57.5 µM] (inactive)
CNc1ccccc1C(=O)OC(C)C(=O)Nc1ccc(Cl)cn1 (stereo not drawn),,5.42% (inactive)
COCC(C)n1c(C)cc(C(=O)COC(=O)c2cccn2C)c1C (stereo not drawn),,4.04% (inactive)
Cc1cccc(OCCCC(=O)Nc2nccs2)c1,,1.34% (inactive)
FC(F)(F)c1nc(-c2cccs2)ncc1-c1nnnn1-c1ccc(Cl)cc1,35.5 µM (active),
CC1(C(=O)NCc2ccco2)CCN1C(=O)C1(c2ccccc2)CC1 (stereo not drawn),,-2.76% (inactive)
CSc1sc(-c2nnc(SCC(=O)Nc3ccc(Cl)cc3)n2C)c2c1C=CCC2,,-6.66% (inactive)
Cn1nccc1C(=O)N1CCCC(C(=O)c2cccc3ccccc23)C1 (stereo not drawn),,-20.1% [at 57.5 µM] (inactive)
COc1ccccc1NS(=O)(=O)c1cccc(C(=O)N/N=C/c2ccc([N+](=O)[O-])o2)c1,15.8 µM (active),
CCCCOc1ccccc1NC(=O)c1scc2c1OCCO2,,-17.1% (inactive)
CCCCCn1c(=N)n(CC(O)COc2ccccc2OC)c2ccccc21 (stereo not drawn),3.98 µM (active),
O=C(N/N=C/c1ccccc1O)c1cccc(C(F)(F)F)c1,,-7.41% (inactive)

Compound,Potency,"activity change, negative = cytotoxicity"
CCOC(=O)N(C)c1c(CC)nc2c(OCc3ccccc3OC)cccn12,,-4.2% [at 57.5 µM] (inactive)
O=C(Nc1cccc(Br)c1)Oc1cccc2cccnc12,,-27.9% [at 57.5 µM] (inactive)
O=C(C1CC(=O)N(c2ccc3c(c2)OCCO3)C1)N1CCN(c2ccccc2)CC1 (stereo not drawn),,-6.33% (inactive)
C[C@@H]1CC=C[C@@H]2[C@H]1C(=O)N(Cc1ccccc1)[C@H]2c1ccccc1Br,,-29.3% [at 57.5 µM] (inactive)
CCc1cc(-c2[nH]ncc2-c2ccc(OC)cc2)c(O)cc1O,,-9.53% (inactive)
O=C(O)CSc1cc(NS(=O)(=O)c2ccc(Cl)cc2)c2ccccc2c1O,35.5 µM (active),
COc1ccc(-c2cc(C3CCN(c4ccc(C(C)=O)cc4[N+](=O)[O-])CC3)[nH]n2)cc1,28.2 µM (active),
OCCNc1c2ccccc2nc2c(F)c(F)c(F)c(F)c12,,19.5% [at 57.5 µM] (inactive)
OC(c1ccccc1)(c1nc(-c2cc3ccccc3o2)cs1)C(F)(F)F (stereo not drawn),,-13% [at 57.5 µM] (inactive)
COc1ccc(C2CC(c3ccccc3Cl)=NN2c2ccc(S(N)(=O)=O)cc2)cc1 (stereo not drawn),,1.38% [at 57.5 µM] (inactive)
[O-][n+]1c2ccccc2cc2ccccc21,,-11.2% [at 57.5 µM] (inactive)
O=C(Cc1ccccc1)N/N=C/c1cc(Br)cc(Br)c1O,,1.64% (inactive)
COC(=O)C1=C(C)N(c2ccc(Cl)c(Cl)c2)C(=O)C1,,-20% (inactive)
CCc1cc[n+](C2=C([O-])c3ccccc3C(=O)/C2=N\S(=O)(=O)c2cccs2)cc1,17.8 µM (active),
CCOC(=O)c1cnc(-n2nc(C)cc2C)nc1NC1CCCC1,,-24.9% (inactive)
Cc1sc2cc3c(c(C(=O)c4ccccc4)[n+]2c1C)-c1cccc2cccc-3c12,12.6 µM (active),
CCc1cc(C)cc(OCCNC(=O)c2cncc(Br)c2)c1,,-9.86% [at 57.5 µM] (inactive)
Cc1cc(C)cc(NC(=O)CCC(=O)Nc2cc(C)on2)c1,,-6.58% (inactive)
C/C(=N\NC(=O)C(C)n1nc(C)c([N+](=O)[O-])c1C)c1ccccc1O (stereo not drawn),,-29.9% (inactive)
O=C(NC(=S)N1CCN(c2ccc(F)cc2)CC1)c1cccs1,,-5.03% (inactive)
Cc1ccc(OCC(O)Cn2c(=N)n(CCN3CCCCC3)c3ccccc32)cc1 (stereo not drawn),22.4 µM (active),
CC1CC(C)CN(CCCNC(=O)c2cc3c(s2)-c2ccccc2OC3)C1 (stereo not drawn),,-15.7% (inactive)
Cc1ccc(/C=C2\SC(=S)N(CCCC(=O)Nc3cccnc3)C2=O)cc1,31.6 µM (active),
CCN(CC)CCNc1ccnc2cc(Cl)ccc12,,-14% (inactive)
Cc1ccc2c(c1)-c1c(cnn1CC(=O)N1CCCN(Cc3ccccc3F)C1)CO2,,-26.7% (inactive)
